This is a sample that favours compounds with a hit; in the whole collection about 17% have one here.
DT40 TDP1 no CPT = qHTS for Inhibitors of human tyrosyl-DNA phosphodiesterase 1 (TDP1): qHTS in cells in absence of CPT | DT40 Tdp1-/- hTDP1 cells, no CPT, ATP luminescence, 48 h | Potency, µM (highest dose often 46.2 µM), actives largely listed as inhibitors | 420,000 compounds, 15% hits | AID 686978, 2013; also: nearly all actives have a fitted effect of over 55% in size
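Readout: luminescence from CellTiter-Glo after 30 min in the dark at RT. Cells: DT40 Tdp1-/- with stable hTDP1, 400/well. Exposure: compounds alone, ≥48 hr, 37 °C.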
TDP1 inh = blocks human tyrosyl-DNA phosphodiesterase 1; 350,000 compounds, 0.28% hits; AID 485290; Q9NUW8; Potency, µM (top dose mostly 130 µM), hits mostly inhibitors; recombinant TDP1, AlphaScreen DNA substrate cleavage; also: nearly all actives have a fitted effect of over 40% in size
Target sequence (Q9NUW8 whole entry, looked up): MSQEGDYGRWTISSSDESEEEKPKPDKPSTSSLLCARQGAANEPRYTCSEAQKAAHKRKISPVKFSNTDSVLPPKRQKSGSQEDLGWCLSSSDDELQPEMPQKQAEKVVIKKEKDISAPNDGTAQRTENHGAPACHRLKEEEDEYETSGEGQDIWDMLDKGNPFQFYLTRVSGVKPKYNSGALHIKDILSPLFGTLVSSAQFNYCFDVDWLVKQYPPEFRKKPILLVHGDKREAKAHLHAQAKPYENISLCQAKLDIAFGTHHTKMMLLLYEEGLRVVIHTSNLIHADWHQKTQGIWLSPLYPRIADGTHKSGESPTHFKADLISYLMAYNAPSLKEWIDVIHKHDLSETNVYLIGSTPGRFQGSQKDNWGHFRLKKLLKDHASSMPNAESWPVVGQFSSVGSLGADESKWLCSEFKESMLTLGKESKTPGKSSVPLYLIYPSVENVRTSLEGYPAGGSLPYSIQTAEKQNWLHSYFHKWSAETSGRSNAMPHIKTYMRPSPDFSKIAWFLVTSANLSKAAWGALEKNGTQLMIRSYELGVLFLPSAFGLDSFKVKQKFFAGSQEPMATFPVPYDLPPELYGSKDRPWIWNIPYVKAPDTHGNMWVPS
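Signal: AlphaScreen proximity between streptavidin donor and anti-FITC acceptor beads on intact substrate. Reaction: Tdp1 1 nM, substrate 15 nM final, 5 min RT after 15 min compound preincubation.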
DT40 TDP1 CPT = DT40-hTDP1 cell growth loss with CPT. Potency, µM (titrated, usually from 46.2 µM), actives largely listed as inhibitors. chicken DT40 Tdp1-/-;hTDP1 cells + 20 nM CPT, ATP luminescence, 48 h. 420,000 compounds, 12% hits; also: nearly all actives have a fitted effect of over 55% in size
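Chicken DT40 Tdp1-/- cells stably complemented with human TDP1 were seeded at 400 cells/well in medium containing 20 nM camptothecin, exposed to pin-transferred compounds, and grown at 37 °C for at least 48 hr. Viability was read as ATP luminescence.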
ClpP mod = qHTS Assay for Activators of ClpP. AID 651965, 2013. Potency, µM (series often up to 57.5 µM). purified B. subtilis ClpP, FRET peptide cleavage, 20 min. 340,000 compounds, 1.9% hits; active = well fitted falling curve with a large enough effect; inconclusive = small, poorly fitted or top-dose-only effect; inactive = no such curve, though single readings can be large or run the other way; also: the source files actives as falling curves though it sought activators and does not explain the sign; nearly all actives have a fitted effect of over 65% in size
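Purified B. subtilis ClpP, 10 microg/mL final in Tris/HCl pH8 with KCl, BSA, glycerol and Tween-20, cleaved an Abz/nitrotyrosine-quenched decapeptide. Fluorescence (ex 320, em 430) was read at 0 and 20 min at room temperature. Delta was normalized to 5.8 microM ADEP and DMSO/no-enzyme controls.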
A number is an active result; i = inactive; ? = inconclusive; nt = no result shown; [ ] = dose if it differs, or a comment. Unless noted, calls follow the shape of the dose curve; as a rule, active = well fitted curve in the direction sought with a large enough effect; inconclusive = small, poorly fitted or top-dose-only effect, or another doubt; inactive = no such curve, though single readings can be large; an effect the other way counts as inactive or inconclusive.

SMILES | DT40 TDP1 no CPT | TDP1 inh | DT40 TDP1 CPT | ClpP mod
COc1ccc(-n2nnnc2C(c2cccc(OC)c2OC)N2CCN(C/C=C/c3ccccc3)CC2)cc1 (stereo not given) | 18.4µM | nt | 23.1µM | i
Cc1ccc(-c2nnc(CSc3nc4cc5c(cc4cc3C)OCO5)o2)cc1 | 21µM | i | ? | i
Cc1ccccc1OCc1nnc(SCc2cc(=O)c3ccc(C)c(C)c3[nH]2)n1C | 16.4µM | i | ? | i
Cc1cc(C)c2c(/C=C/c3ccc(N(C)C)cc3)ccnc2c1 | ? | nt | ? | i
COc1ccc(N2CCN(C(=O)CSc3nc4ccccc4nc3Cc3ccc(Cl)cc3)CC2)cc1 | ? | i | 21µM | i
Cc1cnc(CNC(=O)c2ccc3oc(C(C)C)nc3c2)[nH]1 | i | i | i | i
CCNc1nc(NC(C)(C)C)nc(SCC(N)=O)n1 | i | i | i | nt
O=C(CN1CCC(Cc2ccccc2)CC1)NCCc1ccc(F)cc1 | i | i | i | nt
Fc1ccc(/C=N/n2cnn(Cc3ccccc3Cl)c2=S)cc1 | i | i | i | nt
Cc1cccc(-c2nnc(SCc3cc(=O)c4cccc(Cl)c4[nH]3)n2C)c1 | 16.4µM | i | 23.1µM | i
Cc1cc2c(NCc3ccccc3)ncnc2s1 | 6.5µM | nt | ? | nt
COc1ccc(Oc2ccc(C(F)(F)F)cc2NC(=O)c2ccc(F)cc2)cc1 | i | i | i | i
Cc1ccc(S(=O)(=O)NCC(=O)NCc2ccncc2)cc1 | i | i | i | i
Cc1cc(Br)c(NC(=O)COn2nnc3ccc(S(C)(=O)=O)cc32)c(Br)c1 | i | i | i | nt
CC1(C)C(CSc2nc3ccccc3[nH]2)C1(Cl)Cl (stereo not given) | ? | i | 23.1µM | nt
CC(=O)Nc1cccc(NC(=O)C(=O)NCCc2csc3nc(-c4ccccc4F)nn23)c1 | i | i | i | i
COc1ccc(-c2nsc(NC(=O)c3oc4ccc(Cl)cc4c3C)n2)cc1 | i | i | i | i
CCOc1ccc2[nH]c(C(=O)N/N=C/c3cc(OC)c(OC)c(OC)c3)cc2c1 | 16µM | nt | ? | nt
CCN(CC)C(=O)Cn1cc(SCC(=O)NC2CCCCC2)c2ccccc21 | i | nt | i | i
COc1ccc(OC2(C)CCN(Cc3ccc(-c4ccccc4)o3)C2)cc1 (stereo not given) | ? | nt | 21µM | i
O=C(CNc1ccc2c(c1)OCO2)N/N=C\c1cn(Cc2ccccc2)c2ccccc12 | 23µM | i | 18µM | i
Cc1ccc(-c2ccc(=O)n(CC(=O)NC(C)c3ccccc3)n2)cc1 (stereo not given) | i | i | i | i
O=C(NCCc1ccccn1)c1cc(-c2ccccc2Cl)nc2ccccc12 | 18µM | i | i | i
COc1ccccc1NC(=O)CSc1cn(CC(=O)N2CCCC2)c2ccccc12 | ? | i | ? | i
CCOC(=O)c1ccc(N2C(=O)c3n[nH]c(-c4cccs4)c3C2c2ccc(OCC)cc2)cc1 (stereo not given) | 11.6µM | i | 29.1µM | i
SMILES | DT40 TDP1 no CPT | TDP1 inh | DT40 TDP1 CPT | ClpP mod
Cc1nn(C)c(Oc2ccccc2)c1CCNC(=O)C(C)(C)C | i | i | i | i
CS(=O)(=O)c1ccc2nc(NC(=O)CCNC(=O)c3ccccc3Cl)sc2c1 | ? | i | ? | i
Cc1cc2c(s1)c1cnn(Cc3ccc(F)c(F)c3F)c(=O)c1n2C | nt | i | nt | nt
COCCSc1nnc(NC(=O)CCS(=O)(=O)c2ccccc2)s1 | 13µM | i[0.0935 µM] | 7.3µM | nt
CCn1c(=O)c(=O)[nH]c2cc(C(=O)NC3CCCc4ccccc43)ccc21 (stereo not given) | ? | i | ? | 31.6µM
COc1ccc(S(=O)(=O)N2CCN(C(=O)N3CCOCC3)C2C)cc1 (stereo not given) | i | i | i | i
CCN(CC)C(=O)C1=C(C)N(CCC2=CCCCC2)C(=O)C(CC(=O)NC(c2ccccc2)c2ccccc2)C1 (stereo not given) | ? | nt | 18µM | i
COc1ccc(C(=O)N/C(=C\c2cn(S(=O)(=O)N(C)C)c3ccccc23)C(=O)NC(C)C)cc1 | i | i | i | i
O=C(C1CCC1)N1CCc2cc(S(=O)(=O)Nc3ccc4c(c3)OCO4)ccc21 | 14µM | i | 11µM | i
CCc1nc2ccc(C(=O)NCc3ccc4c(c3)OCO4)cn2c1N(CC)Cc1cccc(Br)c1 | ? | nt | ? | i
